Calls of active or inactive are those of the source.
Assays:
[1] = tested on: Plasmodium falciparum Sir2 (PF13_0152, Sir2A); test: Plasmodium falciparum Sir2A binding compounds – biochemical, small-molecule microarray, 635 nm fluorescence, primary screen (AID 1098); details: fluorescence 635 nm, higher = more signal;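 further: score merges spot fluorescence intensity with its signal-to-noise ratio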
[2] = probe aDKK1 binding to arrayed compounds – biochemical, biotinylated probe, 635/667 nm fluorescence, primary screen (AID 1099); details: small-molecule microarray, higher = more signal;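 further: score merges 667nm spot fluorescence with signal to noise across triplicate slides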
[3] = probe aCHRDL2 binding to arrayed compounds – biochemical, biotinylated probe, 635/667 nm fluorescence, primary screen (AID 1100); details: small-molecule microarray, higher = more signal
[4] = change in splice reporter luminescence, either direction, cell-based, HEK293, spliceosome inhibition project, primary screen (AID 1101); details: HEK293 splicing luciferase reporter, 24 h, higher = more signal, called active from +8 up or from −8 down;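 further: HEK293 cells carrying a splicing-competent luciferase reporter gene; test concentration not given here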
[5] = target: Fibroblast growth factor 10 (Homo sapiens) (UniProt O15520); test: compounds binding fibroblast growth factor 10 – biochemical, small-molecule microarray, 635 nm fluorescence, primary screen (AID 1102); details: FGF10 binding, fluorescence 635 nm, higher = more signal
Chain of Fibroblast growth factor 10 (Homo sapiens) (O15520 whole entry, looked up): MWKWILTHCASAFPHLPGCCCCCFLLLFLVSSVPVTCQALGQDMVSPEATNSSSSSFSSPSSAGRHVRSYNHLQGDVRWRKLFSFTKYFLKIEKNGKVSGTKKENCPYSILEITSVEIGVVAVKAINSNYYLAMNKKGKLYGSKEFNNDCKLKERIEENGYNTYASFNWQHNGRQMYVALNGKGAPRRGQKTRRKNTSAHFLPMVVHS

[6] = tested on: glycogen synthase kinase-3 (GSK3A per assay name; protocol says GSK3B); test: compounds binding glycogen synthase kinase-3 – biochemical, small-molecule microarray, 635 nm fluorescence, GSK3A, primary screen (AID 1103); details: fluorescence 635 nm, higher = more signal; further: the record names both GSK3A and GSK3B
[7] = target: Epidermal growth factor receptor (Homo sapiens) (UniProt P00533); test: compounds binding epidermal growth factor receptor – biochemical, small-molecule microarray, 635 nm fluorescence, primary screen (AID 1104); details: EGFR binding, higher = more signal;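 further: score merges 667 nm emission intensity with spot signal to noise over triplicate slides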
Chain of Epidermal growth factor receptor (Homo sapiens) (P00533 whole entry, looked up): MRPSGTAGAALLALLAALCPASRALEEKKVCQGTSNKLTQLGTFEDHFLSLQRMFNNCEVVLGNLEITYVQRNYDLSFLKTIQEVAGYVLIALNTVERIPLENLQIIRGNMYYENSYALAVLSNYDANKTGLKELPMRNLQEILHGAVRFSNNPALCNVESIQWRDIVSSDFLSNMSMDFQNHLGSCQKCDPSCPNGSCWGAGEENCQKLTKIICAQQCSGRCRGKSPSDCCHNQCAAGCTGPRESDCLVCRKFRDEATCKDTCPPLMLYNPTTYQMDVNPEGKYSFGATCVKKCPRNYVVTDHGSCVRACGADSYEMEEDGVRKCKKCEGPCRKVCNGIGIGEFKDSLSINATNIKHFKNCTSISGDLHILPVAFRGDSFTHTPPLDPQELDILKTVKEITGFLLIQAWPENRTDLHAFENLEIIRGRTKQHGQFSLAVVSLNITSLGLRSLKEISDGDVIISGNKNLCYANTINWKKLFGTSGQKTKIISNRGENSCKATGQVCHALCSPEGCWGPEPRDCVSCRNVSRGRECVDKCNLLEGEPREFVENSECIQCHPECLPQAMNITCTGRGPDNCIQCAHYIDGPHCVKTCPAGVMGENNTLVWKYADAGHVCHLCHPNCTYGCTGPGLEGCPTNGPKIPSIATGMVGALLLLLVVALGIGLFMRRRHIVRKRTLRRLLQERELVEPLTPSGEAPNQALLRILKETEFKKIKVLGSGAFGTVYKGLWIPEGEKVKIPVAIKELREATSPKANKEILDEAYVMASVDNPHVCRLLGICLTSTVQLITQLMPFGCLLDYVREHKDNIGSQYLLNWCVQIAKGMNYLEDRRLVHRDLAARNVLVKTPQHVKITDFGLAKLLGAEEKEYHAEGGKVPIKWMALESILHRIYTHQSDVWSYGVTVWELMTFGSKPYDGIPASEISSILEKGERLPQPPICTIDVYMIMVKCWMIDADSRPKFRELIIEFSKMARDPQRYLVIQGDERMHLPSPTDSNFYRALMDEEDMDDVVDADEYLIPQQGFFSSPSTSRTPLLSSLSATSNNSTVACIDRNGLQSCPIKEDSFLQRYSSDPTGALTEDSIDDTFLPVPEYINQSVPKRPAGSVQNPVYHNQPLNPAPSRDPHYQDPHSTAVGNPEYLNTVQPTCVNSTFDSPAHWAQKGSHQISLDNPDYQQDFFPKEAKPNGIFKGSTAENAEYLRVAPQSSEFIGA

[8] = target: Follistatin-related protein 3 (Homo sapiens) (UniProt O95633); test: compounds binding follistatin-related protein 3 – biochemical, small-molecule microarray, 635 nm fluorescence, primary screen (AID 1105); details: FSTL3 binding, higher = more signal;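 further: score merges emission near 667 nm and signal to noise per printed spot across three slides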
Chain of Follistatin-related protein 3 (Homo sapiens) (O95633 whole entry, looked up): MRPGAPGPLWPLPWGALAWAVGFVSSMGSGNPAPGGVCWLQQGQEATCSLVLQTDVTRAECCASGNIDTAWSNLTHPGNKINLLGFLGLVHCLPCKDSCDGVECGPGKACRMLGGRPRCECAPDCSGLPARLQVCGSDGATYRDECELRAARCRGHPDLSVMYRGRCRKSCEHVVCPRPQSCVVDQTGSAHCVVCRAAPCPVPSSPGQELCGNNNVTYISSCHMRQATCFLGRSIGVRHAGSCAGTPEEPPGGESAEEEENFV

[9] = target: Dickkopf-related protein 1 (Homo sapiens) (UniProt O94907); test: small molecules binding DKK1 protein – biochemical, small-molecule microarray, 635 nm fluorescence scan, primary screen (AID 1106); details: higher = more signal;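 further: score merges emission near 667 nm with signal to noise over three replicate slides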
Chain of Dickkopf-related protein 1 (Homo sapiens) (O94907 whole entry, looked up): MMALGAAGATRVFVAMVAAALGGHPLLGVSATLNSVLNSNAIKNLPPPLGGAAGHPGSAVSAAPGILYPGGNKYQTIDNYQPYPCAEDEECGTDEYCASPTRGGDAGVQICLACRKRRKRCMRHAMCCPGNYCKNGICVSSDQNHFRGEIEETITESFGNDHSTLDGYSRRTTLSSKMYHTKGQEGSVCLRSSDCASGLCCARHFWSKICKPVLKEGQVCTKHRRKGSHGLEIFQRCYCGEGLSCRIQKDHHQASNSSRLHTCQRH

[10] = tested on: Inhibin beta A chain (activin A); test: small molecules binding activin A – biochemical, small-molecule microarray, 635 nm fluorescence scan, primary screen (AID 1107); details: INHBA, higher = more signal;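 further: mouse activin A protein probed at 4.33 µg/mL on printed slides; score merges bound-protein fluorescence near 667 nm with spot signal-to-noise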
[11] = tested on: Human papillomavirus type 1a protein E7 (residues 44-93); test: small molecules binding HPV E7 44-93 – biochemical, small-molecule microarray, residues 44-93, 635 nm fluorescence, primary screen (AID 1108); details: fluorescence 635 nm, higher = more signal;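 further: E7 fragment applied at 1 µg/mL in TBST for 1 h at 4 C; score combines spot fluorescence with its signal to noise ratio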
[12] = hepatitis C replication reporter changes, two-sided – Huh7 cells, luciferase reporter, HCV replication inhibitor project, primary screen (AID 1109); details: Huh7 HCV replicon luciferase reporter, 48 h; higher = more signal;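 further: huh7 hepatoma cells harbouring a luciferase neomycin HCV replicon reporter; luciferase luminescence as measure of HCV replicon replication; test concentration not given here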
[13] = target: Left-right determination factor 2 (Homo sapiens) (UniProt O00292); test: small molecules binding LEFTY2 protein – biochemical, small-molecule microarray, 635 nm fluorescence scan, primary screen (AID 1110); details: higher = more signal
Chain of Left-right determination factor 2 (Homo sapiens) (O00292 whole entry, looked up): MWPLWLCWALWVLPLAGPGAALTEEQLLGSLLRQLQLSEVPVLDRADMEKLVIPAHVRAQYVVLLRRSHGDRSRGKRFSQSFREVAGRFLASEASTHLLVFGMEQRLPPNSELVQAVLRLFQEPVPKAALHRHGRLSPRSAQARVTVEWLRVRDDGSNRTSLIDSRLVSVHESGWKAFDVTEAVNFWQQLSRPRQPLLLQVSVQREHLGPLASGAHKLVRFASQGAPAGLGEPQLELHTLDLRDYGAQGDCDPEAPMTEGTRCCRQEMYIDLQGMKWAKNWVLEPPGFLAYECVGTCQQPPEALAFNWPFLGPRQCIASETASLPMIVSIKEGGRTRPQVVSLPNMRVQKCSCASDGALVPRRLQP

[14] = target: Calmodulin-1 (Homo sapiens) (UniProt P0DP23); test: small molecules binding calmodulin-1 with EGTA – biochemical, small-molecule microarray, Cy5-labelled CALM1, profiling panel (AID 1111); details: Cy5-CALM1 binding fluorescence, higher = more signal;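 further: labelled calmodulin applied in Tris saline Tween buffer holding calcium plus EGTA and DTT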
[15] = target: Calmodulin-1 (Homo sapiens) (UniProt P0DP23); test: small molecules binding Ca-loaded calmodulin-1 – biochemical, small-molecule microarray, Cy5-labelled CALM1, plus calcium, artefact control for SMM control-protein annotation, profiling panel (AID 1112); details: Cy5-CALM1 binding fluorescence, higher = more signal;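 further: score merges spot fluorescence with signal to noise from triplicate slides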
[16] = probe aWnt5a binding to arrayed compounds – biochemical, biotinylated probe, 635/667 nm fluorescence, primary screen (AID 1113); details: small-molecule microarray, higher = more signal;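 further: score merges 667 nm fluorescence intensity with signal-to-noise per printed feature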
[17] = probe aShh binding to arrayed compounds – biochemical, biotinylated probe, 635/667 nm fluorescence, primary screen (AID 1114); details: small-molecule microarray, higher = more signal;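 further: probe is biotin-labelled aShh protein from a stem cell growth factor screen; measures binding of labelled protein to compounds printed on the slide; score merges feature fluorescence at 667 nm with signal-to-noise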
[18] = probe aNog binding to arrayed compounds – biochemical, biotinylated probe, 635/667 nm fluorescence, primary screen (AID 1115); details: small-molecule microarray, higher = more signal;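 further: probe is biotinylated aNog protein used at 0.15 µg/mL for 1 h at 4 C; z-score combines 667 nm fluorescence of each spot with its signal to noise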
[19] = target: Torsin-1A-interacting protein 1 (Homo sapiens) (UniProt Q5JTV8); test: compound microarray binding of lysate hLAP1 – cell lysate, small-molecule microarray, COS7 lysate, 635/667 nm fluorescence, primary screen (AID 1116); details: 635 nm fluorescence, higher = more signal
Chain of Torsin-1A-interacting protein 1 (Homo sapiens) (Q5JTV8 whole entry, looked up): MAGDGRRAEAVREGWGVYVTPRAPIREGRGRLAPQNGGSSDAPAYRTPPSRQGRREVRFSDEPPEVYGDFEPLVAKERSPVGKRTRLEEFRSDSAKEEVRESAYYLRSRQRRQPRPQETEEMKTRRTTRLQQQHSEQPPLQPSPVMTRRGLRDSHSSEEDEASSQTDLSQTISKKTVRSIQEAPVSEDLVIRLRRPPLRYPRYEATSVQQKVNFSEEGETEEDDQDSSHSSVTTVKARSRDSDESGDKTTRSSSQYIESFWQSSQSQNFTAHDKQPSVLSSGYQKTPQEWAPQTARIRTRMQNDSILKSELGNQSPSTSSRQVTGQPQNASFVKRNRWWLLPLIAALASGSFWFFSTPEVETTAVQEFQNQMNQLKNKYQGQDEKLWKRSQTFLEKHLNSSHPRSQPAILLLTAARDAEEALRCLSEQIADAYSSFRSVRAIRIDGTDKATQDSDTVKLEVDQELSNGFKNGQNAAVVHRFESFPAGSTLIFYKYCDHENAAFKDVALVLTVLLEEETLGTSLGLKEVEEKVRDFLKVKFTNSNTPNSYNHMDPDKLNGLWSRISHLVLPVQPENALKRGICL

[20] = target: Alpha-bungarotoxin (Bungarus multicinctus) (UniProt P60615); test: compounds binding labelled alpha-BTX control protein – biochemical, small-molecule microarray, Alexa647 label, 635/667 nm fluorescence, artefact control for SMM control protein annotation, profiling panel (AID 1117); details: alpha-BTX-A647 binding fluorescence, higher = more signal
Chain of Alpha-bungarotoxin (Bungarus multicinctus) (P60615 whole entry, looked up): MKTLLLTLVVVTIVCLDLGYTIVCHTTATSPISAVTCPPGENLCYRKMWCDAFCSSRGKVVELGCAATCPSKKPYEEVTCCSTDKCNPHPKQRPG

Row | Structure (SMILES) | composite z-score [1] | composite z-score [2] | composite z-score [3] | z-score [4] | composite z-score [5] | composite z-score [6] | composite z-score [7] | composite z-score [8] | composite z-score [9] | composite z-score [10] | composite z-score [11] | z-score [12] | composite z-score [13] | composite z-score [14] | composite z-score [15] | composite z-score [16] | composite z-score [17] | composite z-score [18] | composite z-score [19] | composite z-score [20]
1 | O=C(NN=C1C[C@@H](O)[C@@H](O)[C@@H]2[C@@H]3C(=O)N(Cc4ccccc4)C(=O)[C@@H]3CC[C@@H]12)OCc1ccccc1 | 0.0168 | -0.293 | -0.284 | -0.566 (inactive) | 0.0818 | 0.329 | 0.263 | 0.31 | 0.357 | 0.198 | -0.572 | 0.104 | 0.401 | -0.619 | -0.786 | -0.143 | -0.197 | -0.223 | -0.0694 | 0.0077
2 | C#CCCCON=C1[C@H]2CCn3c(=O)n(-c4ccccc4)c(=O)n3[C@H]2[C@H](O)[C@@H]2O[C@H]12 | 0.164 | 0.238 | -0.615 | -1.65 (inactive) | 0.291 | 0.621 | 0.537 | 0.725 | 0.521 | 0.127 | 0.438 | -2.97 | 0.602 | -0.312 | -0.273 | -0.0792 | -0.0146 | -0.17 | -0.131 | 0.515
3 | CCOC(=O)[C@H](CC(C)C)NC(=O)CCC1CC(OC(=O)NCc2ccc3c(c2)OCO3)CC2(CCCC(COC(=O)NCc3cccc(C(F)(F)F)c3)O2)O1 (stereo not given in full) | 0.15 | -0.229 | -0.031 | -0.235 (inactive) | 0.418 | -0.319 | 0.242 | 0.395 | 0.355 | 0.348 | 0.323 | -1.44 | 0.227 | 0.0753 | -0.259 | -0.148 | -0.138 | -0.316 | -0.0298 | 0.111
4 | COC(=O)[C@H](C)NC(=O)CCC1CC(OC(=O)NCCc2ccc(F)cc2)CC2(CCCC(COC(=O)NCCC(C)C)O2)O1 (stereo not given in full) | 0.597 | -0.185 | -0.269 | -1.56 (inactive) | 0.866 | -0.102 | 0.0797 | 0.961 | 0.0468 | 0.299 | 0.466 | 0.839 | 0.482 | 0.0458 | -0.233 | -0.119 | 0.0483 | -0.254 | 0.189 | 1.07
5 | COc1cccc([C@H]2Oc3ccc(OC)cc3C(=NOC(C)CN3CCCCc4nc(C)c(C)cc43)[C@@H]2O)c1 (stereo not given in full) | -0.0106 | -0.151 | -0.223 | -0.49 (inactive) | 0.422 | -0.313 | 0.132 | 0.179 | 0.064 | 0.937 | -0.168 | -2.48 | 0.321 | 0.147 | -0.861 | -0.148 | 0.151 | -0.219 | 0.29 | 0.385
6 | O=C1CCCC(C2=CCCCC2=O)C1 (stereo not given) | -0.153 | -0.356 | -0.766 | 0.378 (inactive) | 0.466 | 0.555 | 0.612 | 0.668 | 0.923 | 1.5 | -0.281 | -0.293 | 0.524 | -0.732 | -1.38 | -0.0548 | 0.116 | -0.14 | 0.086 | -0.19
7 | O=C1C[C@@H](O)[C@@H](O)[C@@H]2[C@@H]3C(=O)N(Cc4ccc5c(c4)OCO5)C(=O)[C@@H]3CC[C@H]12 | 0.063 | -0.312 | -0.406 | 1.03 (inactive) | 0.309 | 0.7 | 0.368 | 0.703 | 0.593 | 0.128 | 0.508 | -0.194 | 0.632 | -0.0373 | -0.646 | -0.208 | 0.0121 | -0.0502 | 0.346 | -0.109
8 | CCOC(=O)[C@H](CC(C)C)NC(=O)CCC1CC(OC(=O)NCCc2ccc(F)cc2)CC2(CCCC(COC(=O)NCCc3ccccc3OC)O2)O1 (stereo not given in full) | 0.82 | -0.186 | -0.313 | -0.135 (inactive) | 0.768 | 0.773 | 0.603 | 0.744 | 0.526 | -0.0274 | 1.29 | -1.38 | 0.61 | 1.57 | 0.535 | -0.119 | 0.157 | -0.0787 | 0.793 | 0.493
9 | CCN1C(=O)[C@H]2[C@H]3[C@H](O)[C@H](O)CC(=NNC(=O)OCc4ccc(OC)cc4)[C@@H]3CC[C@H]2C1=O | -0.492 | 1.08 | 0.765 | 0.564 (inactive) | -0.0766 | 0.269 | -0.0752 | 0.0539 | -0.808 | 0.242 | -0.246 | -0.193 | -0.0843 | -0.484 | -0.732 | -0.261 | 0.401 | -0.272 | -0.717 | 0.374
10 | COC(=O)CC=C[C@@H](C)[C@H](OCc1cccc(-c2ccccc2)c1)C1CCCCC1 | -0.632 | -0.416 | -0.223 | -0.102 (inactive) | -0.127 | -1.21 | 0.371 | 0.736 | 0.352 | 1.97 | -0.533 | 1.04 | 0.134 | -0.532 | 0.472 | -0.12 | -0.0694 | -0.168 | 0.14 | 1.9

From PubChem BioAssay
